Data taken from the supplement of paper PMC11732987, “Enantioselective OTUD7B fragment discovery through chemoproteomics screening and high-throughput optimisation” (Communications Chemistry, 2025).

Key:
Assay in all cases: log2 ratio of Biotin-Ahx-Ub-VS probe labelling (fragment/DMSO); higher = less target engagement (more negative = stronger competition), active = hit call of the paper (q ≤ 0.05, log2 ratio ≤ -1)
Details in all cases: compound concentration: 200 uM; treatment time: 3 h
USP34 = USP34 (UniProt Q70CQ2)
In short: (§1)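 Average log2 ratios of fragment over vehicle were obtained by unpaired t-test from global-median-normalised Spectronaut label-free quantities. Proteins with ≥2 unique peptides were included. HEK293T lysate (495 µg per sample) was treated in triplicate with fragment at 200 µM or vehicle for 3 h, then with Biotin-Ahx-Ub-VS at 0.5 µM final for 1 h, and labelled DUBs were NeutrAvidin-enriched and run by diaPASEF LC-MS/MS.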

USP36 = biological target: T1, USP36 (UniProt Q9P275)
T1 sequence (whole entry): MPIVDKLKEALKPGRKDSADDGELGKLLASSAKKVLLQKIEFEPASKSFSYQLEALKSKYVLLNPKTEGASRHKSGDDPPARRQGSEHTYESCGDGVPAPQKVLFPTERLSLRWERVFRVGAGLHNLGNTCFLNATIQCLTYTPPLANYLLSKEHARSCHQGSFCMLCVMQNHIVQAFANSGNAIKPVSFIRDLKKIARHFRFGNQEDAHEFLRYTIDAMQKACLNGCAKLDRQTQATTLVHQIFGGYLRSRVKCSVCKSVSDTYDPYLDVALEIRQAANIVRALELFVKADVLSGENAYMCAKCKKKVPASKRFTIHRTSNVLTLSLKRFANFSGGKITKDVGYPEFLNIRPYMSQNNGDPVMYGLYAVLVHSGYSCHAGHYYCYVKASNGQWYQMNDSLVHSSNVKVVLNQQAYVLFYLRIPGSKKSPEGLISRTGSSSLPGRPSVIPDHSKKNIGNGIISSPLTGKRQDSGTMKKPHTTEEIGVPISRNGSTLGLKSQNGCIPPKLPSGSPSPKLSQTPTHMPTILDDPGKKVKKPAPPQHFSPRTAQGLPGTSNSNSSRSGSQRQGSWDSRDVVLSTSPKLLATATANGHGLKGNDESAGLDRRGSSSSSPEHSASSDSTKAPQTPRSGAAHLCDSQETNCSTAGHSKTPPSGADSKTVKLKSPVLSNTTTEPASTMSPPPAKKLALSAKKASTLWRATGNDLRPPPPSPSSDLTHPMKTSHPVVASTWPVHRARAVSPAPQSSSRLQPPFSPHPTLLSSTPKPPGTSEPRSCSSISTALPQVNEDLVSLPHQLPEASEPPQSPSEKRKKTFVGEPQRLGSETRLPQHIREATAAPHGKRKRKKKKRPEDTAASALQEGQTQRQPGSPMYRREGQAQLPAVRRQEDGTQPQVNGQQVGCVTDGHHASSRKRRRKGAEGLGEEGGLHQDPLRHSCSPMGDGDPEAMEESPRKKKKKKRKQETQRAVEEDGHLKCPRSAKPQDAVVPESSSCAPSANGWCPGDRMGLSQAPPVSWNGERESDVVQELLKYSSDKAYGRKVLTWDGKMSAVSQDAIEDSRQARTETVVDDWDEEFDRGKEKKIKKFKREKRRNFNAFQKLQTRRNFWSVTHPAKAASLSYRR
In short: as §1

USP38 = biological target: T2, USP38 (UniProt Q8NB14)
T2 sequence (whole entry): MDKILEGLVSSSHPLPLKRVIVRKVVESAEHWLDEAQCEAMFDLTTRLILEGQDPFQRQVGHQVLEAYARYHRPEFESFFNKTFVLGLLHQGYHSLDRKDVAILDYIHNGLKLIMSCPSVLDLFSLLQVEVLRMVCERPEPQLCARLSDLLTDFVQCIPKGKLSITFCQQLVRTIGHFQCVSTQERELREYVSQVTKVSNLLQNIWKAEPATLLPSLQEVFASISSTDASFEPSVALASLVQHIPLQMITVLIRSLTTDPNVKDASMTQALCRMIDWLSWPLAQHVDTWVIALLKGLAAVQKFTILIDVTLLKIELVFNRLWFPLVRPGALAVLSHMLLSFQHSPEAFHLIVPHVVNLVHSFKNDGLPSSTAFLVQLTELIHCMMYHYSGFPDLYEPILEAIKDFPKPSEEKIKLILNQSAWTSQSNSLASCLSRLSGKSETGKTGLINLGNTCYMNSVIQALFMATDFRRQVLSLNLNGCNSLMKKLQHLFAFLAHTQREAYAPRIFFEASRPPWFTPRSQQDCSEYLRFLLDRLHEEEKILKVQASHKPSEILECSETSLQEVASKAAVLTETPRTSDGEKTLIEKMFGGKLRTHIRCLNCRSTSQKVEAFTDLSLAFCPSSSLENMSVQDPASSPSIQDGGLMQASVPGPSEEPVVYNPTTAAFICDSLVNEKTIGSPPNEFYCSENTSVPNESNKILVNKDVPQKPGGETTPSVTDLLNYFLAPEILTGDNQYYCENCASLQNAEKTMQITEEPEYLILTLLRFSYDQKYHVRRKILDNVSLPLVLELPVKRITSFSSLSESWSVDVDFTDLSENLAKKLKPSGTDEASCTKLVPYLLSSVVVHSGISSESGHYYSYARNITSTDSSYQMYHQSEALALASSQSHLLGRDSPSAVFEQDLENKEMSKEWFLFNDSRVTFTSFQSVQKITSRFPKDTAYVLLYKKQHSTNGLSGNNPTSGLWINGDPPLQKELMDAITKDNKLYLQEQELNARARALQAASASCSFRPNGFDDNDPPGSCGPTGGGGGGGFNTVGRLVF
In short: as §1

USP39 = biological target: T3, USP39 (UniProt Q53GS9)
T3 sequence (whole entry): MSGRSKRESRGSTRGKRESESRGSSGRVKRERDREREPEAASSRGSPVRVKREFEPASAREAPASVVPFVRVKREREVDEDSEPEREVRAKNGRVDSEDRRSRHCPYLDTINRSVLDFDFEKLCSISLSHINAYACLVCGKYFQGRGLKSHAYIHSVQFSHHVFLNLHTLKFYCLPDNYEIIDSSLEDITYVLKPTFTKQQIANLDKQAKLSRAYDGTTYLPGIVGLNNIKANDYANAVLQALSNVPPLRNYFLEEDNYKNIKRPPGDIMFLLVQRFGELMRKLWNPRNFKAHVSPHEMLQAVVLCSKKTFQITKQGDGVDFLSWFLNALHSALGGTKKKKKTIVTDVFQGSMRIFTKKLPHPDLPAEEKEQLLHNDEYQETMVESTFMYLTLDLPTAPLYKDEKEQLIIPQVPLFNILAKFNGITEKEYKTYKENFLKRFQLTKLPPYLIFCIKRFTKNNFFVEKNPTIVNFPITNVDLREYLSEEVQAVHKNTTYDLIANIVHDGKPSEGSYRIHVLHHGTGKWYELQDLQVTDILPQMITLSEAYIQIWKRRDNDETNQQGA
In short: as §1

USP4 = biological target: T4, USP4 (UniProt Q13107)
T4 sequence (whole entry): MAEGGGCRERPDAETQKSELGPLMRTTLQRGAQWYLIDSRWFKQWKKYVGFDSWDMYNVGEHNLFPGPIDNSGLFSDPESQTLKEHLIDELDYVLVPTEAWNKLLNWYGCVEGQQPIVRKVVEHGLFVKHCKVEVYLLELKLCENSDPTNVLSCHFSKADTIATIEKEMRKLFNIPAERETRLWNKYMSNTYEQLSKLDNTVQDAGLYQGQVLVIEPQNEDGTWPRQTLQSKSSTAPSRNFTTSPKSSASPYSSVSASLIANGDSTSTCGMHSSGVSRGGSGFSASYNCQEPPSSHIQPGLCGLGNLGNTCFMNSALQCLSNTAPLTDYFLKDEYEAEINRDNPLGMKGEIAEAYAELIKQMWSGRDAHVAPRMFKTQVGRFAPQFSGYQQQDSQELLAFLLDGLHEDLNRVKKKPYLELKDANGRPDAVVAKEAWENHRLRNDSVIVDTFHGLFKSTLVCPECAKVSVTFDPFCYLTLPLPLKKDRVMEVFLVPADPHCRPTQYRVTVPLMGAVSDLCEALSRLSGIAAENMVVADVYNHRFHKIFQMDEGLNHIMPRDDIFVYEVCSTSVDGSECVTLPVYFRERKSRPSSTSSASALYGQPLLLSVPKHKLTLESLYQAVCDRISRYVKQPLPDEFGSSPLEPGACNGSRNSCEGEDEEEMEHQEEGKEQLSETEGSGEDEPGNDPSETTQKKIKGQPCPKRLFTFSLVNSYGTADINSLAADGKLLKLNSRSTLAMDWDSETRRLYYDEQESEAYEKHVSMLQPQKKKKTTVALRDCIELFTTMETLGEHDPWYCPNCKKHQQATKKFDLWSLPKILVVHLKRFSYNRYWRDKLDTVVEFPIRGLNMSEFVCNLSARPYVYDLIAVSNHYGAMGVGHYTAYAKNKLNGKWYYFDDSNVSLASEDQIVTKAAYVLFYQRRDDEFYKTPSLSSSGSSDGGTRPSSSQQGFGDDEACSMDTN
In short: as §1

Measured: log2 ratio of Biotin-Ahx-Ub-VS probe labelling

Sequence of USP34 (Q70CQ2 whole entry, the tested form may be a part): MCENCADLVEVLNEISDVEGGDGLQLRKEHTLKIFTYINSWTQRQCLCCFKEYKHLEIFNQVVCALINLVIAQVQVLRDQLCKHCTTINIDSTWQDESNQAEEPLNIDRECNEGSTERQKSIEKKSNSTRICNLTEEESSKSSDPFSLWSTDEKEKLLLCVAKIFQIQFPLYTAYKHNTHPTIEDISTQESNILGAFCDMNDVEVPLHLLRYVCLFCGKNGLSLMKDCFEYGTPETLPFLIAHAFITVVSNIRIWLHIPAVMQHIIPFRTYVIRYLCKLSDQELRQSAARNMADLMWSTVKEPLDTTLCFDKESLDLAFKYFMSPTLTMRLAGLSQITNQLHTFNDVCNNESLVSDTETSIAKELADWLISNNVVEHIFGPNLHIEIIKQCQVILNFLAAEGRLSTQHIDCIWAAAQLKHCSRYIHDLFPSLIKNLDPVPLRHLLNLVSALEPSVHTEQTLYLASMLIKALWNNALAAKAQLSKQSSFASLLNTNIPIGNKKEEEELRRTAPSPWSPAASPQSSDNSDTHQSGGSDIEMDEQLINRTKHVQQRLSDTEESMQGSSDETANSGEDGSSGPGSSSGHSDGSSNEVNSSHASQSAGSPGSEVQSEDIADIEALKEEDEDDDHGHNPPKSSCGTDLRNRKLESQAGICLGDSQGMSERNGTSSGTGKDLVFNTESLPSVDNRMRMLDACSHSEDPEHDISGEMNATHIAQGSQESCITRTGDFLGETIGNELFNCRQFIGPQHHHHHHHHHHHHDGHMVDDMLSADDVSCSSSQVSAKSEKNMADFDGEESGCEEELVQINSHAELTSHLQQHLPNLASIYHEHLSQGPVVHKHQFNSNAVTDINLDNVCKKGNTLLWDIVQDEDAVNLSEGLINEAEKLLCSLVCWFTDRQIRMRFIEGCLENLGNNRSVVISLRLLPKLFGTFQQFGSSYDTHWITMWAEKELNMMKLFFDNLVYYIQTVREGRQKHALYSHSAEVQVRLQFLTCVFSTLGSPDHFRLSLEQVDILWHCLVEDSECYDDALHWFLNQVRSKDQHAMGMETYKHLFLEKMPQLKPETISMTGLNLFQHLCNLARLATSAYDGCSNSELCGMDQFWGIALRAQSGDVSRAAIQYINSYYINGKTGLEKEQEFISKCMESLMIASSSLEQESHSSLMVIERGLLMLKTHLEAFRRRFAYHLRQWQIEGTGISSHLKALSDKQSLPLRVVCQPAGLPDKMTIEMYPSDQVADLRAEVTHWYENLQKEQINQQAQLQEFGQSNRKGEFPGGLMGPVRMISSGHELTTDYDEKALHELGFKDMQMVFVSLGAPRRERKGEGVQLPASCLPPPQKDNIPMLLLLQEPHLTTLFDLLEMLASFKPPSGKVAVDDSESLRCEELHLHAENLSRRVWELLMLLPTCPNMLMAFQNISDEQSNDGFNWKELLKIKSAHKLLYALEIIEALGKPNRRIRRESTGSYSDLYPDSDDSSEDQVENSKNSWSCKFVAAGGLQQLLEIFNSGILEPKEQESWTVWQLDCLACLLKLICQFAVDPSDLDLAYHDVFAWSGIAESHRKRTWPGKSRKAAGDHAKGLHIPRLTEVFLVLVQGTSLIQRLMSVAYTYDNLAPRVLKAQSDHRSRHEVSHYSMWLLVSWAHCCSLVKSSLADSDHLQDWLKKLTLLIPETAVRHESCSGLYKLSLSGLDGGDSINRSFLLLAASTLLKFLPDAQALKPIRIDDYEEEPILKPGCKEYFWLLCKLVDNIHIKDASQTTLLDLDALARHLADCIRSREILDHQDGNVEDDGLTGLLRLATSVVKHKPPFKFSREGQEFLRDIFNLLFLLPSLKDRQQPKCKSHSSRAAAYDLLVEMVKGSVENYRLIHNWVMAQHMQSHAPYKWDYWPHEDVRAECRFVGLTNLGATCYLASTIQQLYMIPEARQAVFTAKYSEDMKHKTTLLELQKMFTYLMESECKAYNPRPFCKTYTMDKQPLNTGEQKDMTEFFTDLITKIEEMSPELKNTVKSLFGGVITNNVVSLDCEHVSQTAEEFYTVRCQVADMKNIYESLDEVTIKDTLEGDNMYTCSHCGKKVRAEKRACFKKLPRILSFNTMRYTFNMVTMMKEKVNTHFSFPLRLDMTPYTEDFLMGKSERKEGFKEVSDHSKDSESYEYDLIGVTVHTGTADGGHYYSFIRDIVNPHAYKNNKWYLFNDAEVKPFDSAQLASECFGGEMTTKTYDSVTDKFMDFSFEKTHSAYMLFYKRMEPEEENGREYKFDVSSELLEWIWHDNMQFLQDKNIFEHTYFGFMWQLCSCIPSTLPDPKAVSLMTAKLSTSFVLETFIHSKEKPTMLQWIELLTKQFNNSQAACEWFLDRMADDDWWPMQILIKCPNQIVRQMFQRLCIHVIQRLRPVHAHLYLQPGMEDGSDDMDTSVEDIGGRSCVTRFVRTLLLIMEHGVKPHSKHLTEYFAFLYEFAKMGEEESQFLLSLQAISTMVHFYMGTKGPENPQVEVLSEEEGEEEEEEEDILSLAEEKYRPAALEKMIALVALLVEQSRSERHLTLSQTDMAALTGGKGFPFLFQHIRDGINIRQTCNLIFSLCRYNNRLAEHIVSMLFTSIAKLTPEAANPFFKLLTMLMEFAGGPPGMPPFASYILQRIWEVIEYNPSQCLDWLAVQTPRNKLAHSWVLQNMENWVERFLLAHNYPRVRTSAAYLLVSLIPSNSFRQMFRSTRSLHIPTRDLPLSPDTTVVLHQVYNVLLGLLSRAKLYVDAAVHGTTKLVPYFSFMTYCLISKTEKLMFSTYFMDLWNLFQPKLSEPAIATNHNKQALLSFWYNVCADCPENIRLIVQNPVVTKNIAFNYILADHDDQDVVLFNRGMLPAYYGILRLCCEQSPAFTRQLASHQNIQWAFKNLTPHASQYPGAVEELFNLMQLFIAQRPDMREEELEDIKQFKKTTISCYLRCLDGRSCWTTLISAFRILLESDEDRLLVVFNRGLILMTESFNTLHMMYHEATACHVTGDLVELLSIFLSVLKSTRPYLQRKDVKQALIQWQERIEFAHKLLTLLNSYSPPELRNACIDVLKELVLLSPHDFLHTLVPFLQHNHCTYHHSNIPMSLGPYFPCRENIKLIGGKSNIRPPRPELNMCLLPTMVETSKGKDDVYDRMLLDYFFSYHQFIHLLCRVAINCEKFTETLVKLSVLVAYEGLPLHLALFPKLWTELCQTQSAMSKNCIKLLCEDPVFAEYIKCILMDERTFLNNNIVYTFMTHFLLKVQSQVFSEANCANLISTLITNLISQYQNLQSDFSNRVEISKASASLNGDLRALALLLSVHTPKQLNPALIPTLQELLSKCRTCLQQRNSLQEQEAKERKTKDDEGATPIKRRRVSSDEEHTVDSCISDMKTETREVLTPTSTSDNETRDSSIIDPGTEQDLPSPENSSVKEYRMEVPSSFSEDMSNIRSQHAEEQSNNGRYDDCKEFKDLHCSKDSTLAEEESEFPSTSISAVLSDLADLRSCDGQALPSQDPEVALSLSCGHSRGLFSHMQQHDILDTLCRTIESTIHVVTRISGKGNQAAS

Cc1cccn2cc(CCNC(=O)CCl)nc12.Cl
inactive: USP34 -0.083 | USP36 -0.0485 | USP38 -0.247 | USP39 -0.319 | USP4 -0.12
